Here are results for 50 molecules from PubChem BioAssay AID589 (National Center for Advancing Translational Sciences (NCATS), 2007).

Hit rate of the full screen: of about 59,000 compounds, about 6,200 (11%) were called active. Another 9% or so got no clear call; they are omitted. Cut-off read from the data, not from the text of the source: active = max dye-equivalent concentration above about 10 nM; inconclusive = mostly about 1.1 nM to 9.6 nM; inactive = weaker than that. The full list was thinned out, with actives kept by preference. More than one record can exist for a structure, and the calls need not agree.

A short description of the assay: qHTS Assay for Spectroscopic Profiling in 4-MU Spectral Region. To be noted: compound autofluorescence, 340/450 nm, 4-MU equivalents; stronger effect = higher value. From the text:
NIH Molecular Libraries Screening Centers Network [MLSCN] NIH Chemical Genomics Center [NCGC] […] Occasionally, the artifactual effect may originate from the compounds own spectral or other biophysical properties which generally tend to track its assay concentration. Pre-screening/profiling the library with respect to the compounds spectral properties should help one exclude false positives early on. While the most informative fluorescent profiling data set is obtained by performing a full excitation and emission scan of each well by using a monochromator-based plate reader, such an approach is practical only on a very limited scale as scanning each well requires long time. An alternative approach, applied here, is to perform plate reader scans using selected excitation and emission wavelength pairs to generate a multidimensional relational database that correlates compound concentration and the respective relative fluorescence intensity at a given wavelength set. A standard curve of 4-methylumbelliferone (4-MU) present on each plate as six-point concentration series, was used to compute a normalized fluorescence response, termed dye-equivalent concentration, for each compound at each concentration.
NCGC Assay Protocol Summary: Buffer: 100 mM Tris buffer, pH 8.0 Dye standard plate: The wells in columns 1 through 4 of a Kalypsys polypropylene 1536-well compound plate were filled with standard solutions of fluorophore corresponding to the spectral region of interest. Solutions of 4-MU were placed in the following wells: A1, B1: 3 mM, A2, B2: 300 uM, A3, B3: 30 uM, A4, B4: zero (DMSO), C1, D1: 3 uM, C2, D2: 900 nM, C3, D3: 300 nM, C4, D4: zero (DMSO). Assay Steps: Six uL of buffer were dispensed to 1536-well Greiner black plates. Compounds and dye standards (23 nL) were transferred via Kalypsys PinTool. The plates were incubated for 15 min at room temperature, and then read on ViewLux (Perkin-Elmer) High-throughput CCD imager using 340 nm and 450 nm excitation and emission filter set. Keywords: NIH Roadmap, MLSCN, MLI, MLSMR, qHTS, NCGC, Fluorescent Profiling, 4MU, 4-MU
On the technique in general: Quantitative high-throughput screening tests each substance at several concentrations.
Consider `CCN1C[C@@]2(COC)CC[C@H](OC)[C@]34[C@@H]1[C@]1(OCO[C@@]15C[C@@H](OC)C1C[C@H]3[C@H]5[C@@H]1OC)[C@H](O)[C@@H]24`, for which the max dye-equivalent concentration entry is “inactive”. `CC(C)(O)/C=C\C(=O)[C@](C)(O)[C@H]1[C@H](O)C[C@]2(C)[C@@H]3CC=C4[C@@H](C=C(O)C(=O)C4(C)C)[C@]3(C)C(=O)C[C@@]12C`: the max dye-equivalent concentration entry was “inactive”. Regarding `C[C@]12CC[C@H](O)C[C@@H]1CC[C@H]1[C@H]2CC[C@]2(C)C(=O)CC[C@@H]12`, the max dye-equivalent concentration is 69 nM (active) and the outcome was inactive. For the molecule `C[C@]12CC[C@H](O)CC1=CC[C@@H]1[C@H]2CC[C@]2(C)C(=O)CC[C@H]12`, the max dye-equivalent concentration entry was “inactive”. For `C[N+]1(C)C2CC(OC(=O)C(CO)c3ccccc3)CC1[C@@H]1O[C@H]21` (stereo partly specified), the max dye-equivalent concentration result is “inactive”. The same measure, in the same setting: the value for `C/C(CCc1c[nH]c2ccccc12)=N\O` was 13 nM (active); that for `CC1=CC(=O)C2=C(C)C[C@H](O)[C@@H]3[C@@H](OC(=O)[C@H]3C)[C@H]12` was “inactive”. Regarding `O=C(c1cc(-c2ccncc2)nc2ccccc12)N1CCC2(CC1)OCCO2`, the max dye-equivalent concentration entry was “inactive”.

For the molecule `CCN(CC)CCn1ncc2c(N)ncnc21`, the max dye-equivalent concentration result is “inactive”. With `CC(C)CCC1(CCN)C(=O)NC(=O)NC1=O`, the max dye-equivalent concentration entry was “inactive”. With `C[C@@]12CC[C@H](O)C[C@@H]1CC[C@@H]1[C@@H]2CC[C@@]2(C)[C@@H](C3=CC(=O)OC3)[C@H](O)C[C@]12O`, the max dye-equivalent concentration entry is “inactive”. For `O=C(Nc1cccc(F)c1)N1CC[C@@]2(CCCN(C(=O)Oc3ccccc3)C2)C1`, the max dye-equivalent concentration result was “inactive”.

Turning to `CC(=O)NBr`, the max dye-equivalent concentration result is “inactive”. On the same count and under the same terms, the value for `CCN1C[C@]2(C)CC[C@H](O)[C@@]34[C@@H]5CC6[C@@H](OC)C[C@@](O)([C@@H]5[C@@H]6O)[C@H](C[C@@H]23)[C@H]14` was “inactive”. The same measure, in the same setting: the value for `c1csc(CN2CCCC3(CCNCC3)C2)n1` was “inactive”. As for `NCCc1ccc(S(=O)(=O)F)cc1`, the max dye-equivalent concentration entry was “inactive”.

As to `CN1CCN(C(=O)O[C@@H]2c3nccnc3C(=O)N2c2ccc(Cl)cn2)CC1`, the max dye-equivalent concentration entry is “inactive”. On to `CC[C@@](O)(C(=O)O)c1cc2n(c(=O)c1CO)Cc1cc3ccccc3nc1-2`, for which the max dye-equivalent concentration was 840 nM (active). Turning to `CCN1c2nc3c(C)cccn3c(=O)c2CC2(C(=O)N(C)C(=O)N(C)C2=O)C1C` (stereo unspecified), the max dye-equivalent concentration was 29 nM (active). `Cc1ccc(S(=O)(=O)O[C@H]2CN3CCC2CC3)cc1`: the max dye-equivalent concentration entry was “inactive”. For `O=C(c1cc2nc(-c3ccccc3)cc(-c3ccccc3)n2n1)N1CCC2(CC1)OCCO2`, the max dye-equivalent concentration was 64 nM (active). As for `c1csc(CN2CC3(CCNCC3)C2)n1`, the max dye-equivalent concentration result is “inactive”. As for `NCCc1c[nH]c2ccc(O)cc12`, the max dye-equivalent concentration result is “inactive”. With `CSC1=NP(=S)(SC)N(C)c2nc3n(c21)CCC3` (stereo unspecified), the max dye-equivalent concentration was 22 nM (active).

Regarding `CCOC(=O)c1c(N)n(Cc2ccccc2)c2nc3ccccc3nc12`, the max dye-equivalent concentration is 1100 nM (active). For `COc1ccc(C2NCc3ccc4c(c3-n3cccc32)OCO4)cc1OC` (stereo unspecified), the max dye-equivalent concentration entry is “inactive”. Consider `CC(=O)O[C@H]1CC[C@@]2(C)[C@@H](CC[C@H]3[C@H]2CC(=O)[C@]2(C)[C@@H]3C[C@@H](N3CC3)[C@H]2C(C)=O)C1`, for which the max dye-equivalent concentration result is “inactive”.

Regarding `CC(=O)c1c(O)c(C)c(O)c(Cc2c(O)c3c(c(C(=O)/C=C\c4ccccc4)c2O)OC(C)(C)C=C3)c1O`, the max dye-equivalent concentration result is “inactive”.

`N[C@H](C(=O)O)c1cc(=O)[nH]o1`: the max dye-equivalent concentration result is “inactive”. As for `c1ccc(CN2CC[C@@]3(CCCNC3)C2)cc1`, the max dye-equivalent concentration is 11 nM (active). In the case of `CCNC[C@H](O)c1cccc(O)c1`, the max dye-equivalent concentration entry was “inactive”.

Turning to `CCOC(=O)c1c(-c2ccccc2)oc2ccc(OC(=O)N(C)C)cc12`, the max dye-equivalent concentration is 50 nM (active). Regarding `c1ccc2c(c1)[I+]c1ccccc1-2`, the max dye-equivalent concentration entry was “inactive”.

On to `C[C@@]12CC[C@H]3[C@@H](CC[C@]4(O)C[C@H](O)CC[C@@]34C=O)[C@]1(O)CC[C@@H]2C1=CC(=O)OC1`, for which the max dye-equivalent concentration entry is “inactive”. The same measure, in the same setting: the value for `NC(=O)c1ccc(OC[C@H](O)CN2CC=C(c3ccc(F)cc3)CC2)cc1` was “inactive”; that for `C=CCN1C(=O)C2(C(C(=O)OCC)=C(N)Oc3c2c(=O)oc2ccccc32)c2ccccc21` (stereo unspecified) was “inactive”; that for `Cc1cccc(-n2c(C)nc3cc(C(=O)N4CCC5(CC4)OCCO5)ccc32)c1` was “inactive”. `O=C(O)C(=O)Cc1ccc2c(c1)OCO2`: the max dye-equivalent concentration result is “inactive”.

Consider `COC(=O)C(O)(c1ccc(NC(=O)c2ccco2)c(OC)c1)C(F)(F)F` (stereo unspecified), for which the max dye-equivalent concentration result was “inactive”. Take `CN1[C@@H]2CC[C@H]1CC(OC(=O)c1cc(Cl)cc(Cl)c1)C2` (stereo partly specified): the max dye-equivalent concentration entry is “inactive”.

As for `CS(=N)(=O)CC[C@H](N)P(=O)(O)O` (stereo partly specified), the max dye-equivalent concentration entry is “inactive”. On the same count and under the same terms, with `O=C1C2CCN(CC2)C1(CO)CO` the entry was “inactive”. Consider `c1ccc(N2CC[C@@]3(CCCNC3)C2)nc1`, for which the max dye-equivalent concentration entry was “inactive”.

Consider `COc1cc(C[C@H](C)N)c(OC)cc1I`, for which the max dye-equivalent concentration entry is “inactive”. Turning to `CC[C@]1(O)C(=O)OCc2c1cc1n(c2=O)Cc2cc3ccccc3nc2-1`, the max dye-equivalent concentration was 2300 nM (active).

For the molecule `C[C@H](Br)C(=O)N[C@H](CO)C(=O)O`, the max dye-equivalent concentration entry is “inactive”. Regarding `NC[C@H](O)c1ccc(O)cc1`, the max dye-equivalent concentration result is “inactive”.

For the molecule `CC(C)(O)[C@H]1[C@H]2OC(=O)[C@@H]1[C@]1(O)C[C@H]3O[C@]34C(=O)O[C@H]2[C@]14C`, the max dye-equivalent concentration result is “inactive”. With `NCC[Se][Se]CCN`, the max dye-equivalent concentration entry is “inactive”. Consider `C[C@H]1CC[C@@]2(NC1)O[C@@H]1C[C@H]3[C@@H]4CC=C5C[C@@H](O)CC[C@]5(C)[C@@H]4CC[C@]3(C)[C@@H]1[C@@H]2C`, for which the max dye-equivalent concentration result was “inactive”.
